# Rows were chosen to be rich in hits. Some 4.1% of all compounds tested hit in one or more screens of this group.
# UHRF1 MBD2 ctr: blocks human UHRF1 binding to methylated DNA. Q96T88. UHRF1 binding to methylated oligo, TR-FRET. inhibition, % at 4.4 µM. 370,000 compounds, 0.75% hits; in the data active means inhibition above about 21%;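 further: UHRF1 SRA domain binding a hemimethylated CpG hairpin DNA probe; 0% = median of test compound wells and 100% = reference inhibitor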
# ABHD5-PLIN5 inh: inhibitors of human ABHD5-perilipin-5 interaction. Q00G26+Q8WTS1. Split G. princeps luciferase complementation, luminescence, 4 h. inhibition, % at 4 µM. 360,000 compounds, 0.78% hits. AID 602281;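 active means inhibition above the mean inhibition across every tested compound plus 3 SD, cut at about 22% in these data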;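 further: 0% = DMSO only wells and the 100% control is not disclosed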
# Target sequence (Q00G26 whole entry, looked up): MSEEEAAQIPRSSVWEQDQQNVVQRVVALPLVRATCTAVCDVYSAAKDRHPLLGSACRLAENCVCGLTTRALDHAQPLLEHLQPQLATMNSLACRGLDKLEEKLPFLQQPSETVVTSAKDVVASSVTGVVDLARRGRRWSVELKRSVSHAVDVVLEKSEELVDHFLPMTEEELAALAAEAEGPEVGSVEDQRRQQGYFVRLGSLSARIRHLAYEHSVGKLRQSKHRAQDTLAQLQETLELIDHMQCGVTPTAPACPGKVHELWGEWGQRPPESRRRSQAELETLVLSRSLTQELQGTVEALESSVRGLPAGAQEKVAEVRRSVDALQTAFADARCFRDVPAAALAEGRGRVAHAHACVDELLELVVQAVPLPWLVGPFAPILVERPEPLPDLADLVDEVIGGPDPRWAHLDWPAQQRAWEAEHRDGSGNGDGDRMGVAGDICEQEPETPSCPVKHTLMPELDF
# Target sequence (Q8WTS1 whole entry, looked up): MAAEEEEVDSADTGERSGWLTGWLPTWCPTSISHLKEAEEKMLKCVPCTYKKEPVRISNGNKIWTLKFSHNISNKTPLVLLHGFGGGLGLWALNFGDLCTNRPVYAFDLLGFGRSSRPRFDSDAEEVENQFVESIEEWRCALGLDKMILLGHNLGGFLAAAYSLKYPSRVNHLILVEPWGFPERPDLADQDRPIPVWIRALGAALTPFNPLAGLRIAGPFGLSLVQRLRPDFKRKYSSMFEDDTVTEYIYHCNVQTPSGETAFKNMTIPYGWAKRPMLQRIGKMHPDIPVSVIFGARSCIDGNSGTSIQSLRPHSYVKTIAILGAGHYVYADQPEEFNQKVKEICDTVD
# MBD2 inh: MBD2-methylated oligo binding inhibition; Q9UBB5; TR-FRET, MBD2 binding to methylated oligonucleotide; inhibition, % at 4.4 µM; 370,000 compounds, 0.31% hits; AID 686964; in the data active means inhibition above about 13%
# LEDGF integ inh: blocks HIV-1 LEDGF/p75-dependent DNA integration; AID 743269; inhibition, % at 3.7 µM; 370,000 compounds, 0.64% hits; TR-FRET IN-LEDGF/p75 DNA integration, Eu/Cy5;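 active means inhibition above the screen-wide mean plus 3 SD, cut at about 13% in these data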;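 further: signal is the Cy5 over europium emission ratio at 671 and 618 nm; 0% = plate median of compound wells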
# rCAG binder: binds r(CAG) RNA repeats | r(CAG) RNA repeat, TO-PRO-1 dye displacement fluorescence | inhibition, % at 3 µM | 370,000 compounds, 1.3% hits;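 active means inhibition above the plate cutoff, the mean of all test compounds on that plate plus 3 SD, cut at about 35% in these data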;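 further: 0% = DMSO alone and 100% = 100 µM mitoxantrone as full dye displacement; higher means more dye released from RNA so lower well fluorescence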
# PRMT1 FP inh: inhibitors of human PRMT1 | 370,000 compounds, 1.3% hits | inhibition, % at 2.79 µM | recombinant PRMT1, activity-based probe fluorescence polarization;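 active means inhibition above about 21% made by adding two undisclosed values, limit read from the data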
# ABHD5 PLIN5 conf: confirmation of human ABHD5-PLIN5 interaction inhibitors | AID 651612 | shares compounds with ABHD5-PLIN5 inh | biochemical ABHD5-PLIN5 interaction, luminescence | inhibition, % at 4 µM | 2,200 compounds, 67% hits; in the data active means inhibition above about 23%;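 further: 0% = DMSO vehicle wells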
# HNF4 split-luc: HNF4 split-luciferase signal hit, counter-screen. shares compounds with ABHD5-PLIN5 inh. HNF4 dimerization, luminescence, biochemical. inhibition, % at 4 µM. 2,200 compounds, 77% hits. AID 651674;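 active means mean inhibition across replicate wells exceeding the computed hit threshold, cut at about 13% in these data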;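 further: light from luciferase halves that rejoin when HNF4 fusion proteins dimerize; 0% = DMSO only wells and the 100% control is not given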
# The depositor's hits bear a star; . = no result given.
SMILES,UHRF1 MBD2 ctr,ABHD5-PLIN5 inh,MBD2 inh,LEDGF integ inh,rCAG binder,PRMT1 FP inh,ABHD5 PLIN5 conf,HNF4 split-luc
CC(=O)NC1CCCCN(C)C1=O (configuration not stated),1,.,1,-3,2,2,.,.
COc1ccc(C2NCCc3c2[nH]c2ccccc32)cc1COc1ccc(F)cc1 (configuration not stated),-2,29*,1,1,17,-1,16,18*
Cc1c(C(=O)OCC(=O)Nc2c(C)n(C)n(-c3ccccc3)c2=O)cccc1[N+](=O)[O-],-1,-7,0,2,-1,0,.,.
COc1ccc(C(C(=O)NC(C)(C)C)n2c(=O)c(-c3ccccc3)nc3ccccc32)cc1 (configuration not stated),1,-1,-2,-4,3,0,.,.
CN(C)CCCN(C(=O)CCc1ccccc1)c1nc2ccc(Br)cc2s1,-1,39*,2,-2,2,6,27*,5
CC(C)c1ccc(NC(=O)O[C@H]2CC[C@@]34CCCN3C(=O)CCC[C@H]4[C@H]2C)cc1,-1,.,2,4,.,-3,.,.
COc1ccc(CCNC(=O)CSC(=O)c2ccccc2)cc1OC,-1,-16,1,0,5,22*,.,.
C#CCNC(=O)C[C@H]1C[C@@]2(C(=O)OC)C(=C[C@H](C(C)C)O[C@@H]2C2CC2)N(CCC2=CCCCC2)C1=O,0,.,-3,-4,4,-3,.,.
COCCCn1cc(CN(C)C2CN(Cc3cn(CCCOC)nn3)S(=O)(=O)C2)nn1 (configuration not stated),24*,7,8,2,3,5,.,.
Cc1ccc(-c2cc(C(F)F)nc(S(C)(=O)=O)n2)cc1,1,25*,5,1,-2,4,45*,51*
COc1ccc(C(=O)/C(=C\c2ccco2)N2C=CC=CC2=C(C#N)C#N)cc1,.,80*,.,.,.,.,97*,102*
CC(=O)N1CCN(c2ccc(N3CCN(Cc4ccccc4)[C@H](C)C3)c(C)c2)[C@H](C)C1,0,.,-4,-1,0,-3,.,.
CC(C)N1C/C(=C/c2ccsc2)C(=O)/C(=C/c2ccsc2)C1,-4,28*,-3,0,0,0,85*,78*
CCC(=O)NC1=C(Cl)C(=O)C(NC(=O)CC)=C(Cl)C1=O,-4,45*,-11,10,0,90*,101*,103*
O=c1c2ccccc2nnn1Cc1ccco1,0,.,-1,-2,5,-1,.,.
COc1ccccc1-c1cc(C(F)(F)F)nc(S(C)(=O)=O)n1,-1,44*,-1,0,-1,5,67*,86*
CN(C)CCNC(=O)/C(=C/c1ccc(-c2ccc(Cl)cc2Cl)o1)NC(=O)c1ccccc1,2,35*,1,-1,10,-4,7,12
COc1ccc(/C=C2\CC/C(=C\c3ccc(OC)c(OC)c3)C2=O)cc1OC,-5,31*,-7,10,1,-1,58*,44*
CC(=O)c1cccc(NC(=O)c2cnn3c(C)cc(C)nc23)c1,-2,.,3,-5,.,8,.,.
COc1cccc(Nc2nc3ccccc3nc2NS(=O)(=O)c2ccc(NC(C)=O)cc2)c1,.,-2,.,.,.,.,.,.
O=S1(=O)CC(N2CCCCC2)CN1C1CCCCC1 (configuration not stated),1,3,-2,1,3,-3,.,.
COc1ccc(N2C[C@@]3(O)CC[C@@H](O)[C@@H](OC)[C@@H]3[C@@](C)(O)[C@@H]2CC=C(C)C)cc1,0,.,7,0,-1,6,.,.
COc1ccc(S[C@]2(C(=O)N(C)C)CC(=O)N(c3ccc(C#N)cc3)[C@@H]2c2ccc(OC)cc2)cc1,1,.,-4,4,3,4,.,.
NC(=S)N/N=C/c1ccc(-c2cc(Cl)cc(Cl)c2)o1,-9,-10,-5,2,24,7,.,.
CCc1ccc(-n2ncc(Cl)c(Oc3ccc(OC)cc3)c2=O)cc1,2,.,-5,4,.,-3,.,.
SMILES,UHRF1 MBD2 ctr,ABHD5-PLIN5 inh,MBD2 inh,LEDGF integ inh,rCAG binder,PRMT1 FP inh,ABHD5 PLIN5 conf,HNF4 split-luc
COc1cc(C(=O)/C=C/c2cccnc2)c([N+](=O)[O-])cc1OC,-2,47*,2,-1,-3,4,74*,72*
CC(C)OC(=O)CN1C(=O)S/C(=C/c2ccc(N3CCCCC3)o2)C1=O,0,34*,1,3,13,16,61*,102*
Cc1cccc(NC(=O)CSc2nnc(SCc3ccc(Cl)cc3)s2)c1,2,.,-2,-3,7,1,.,.
Cc1ccccc1OCCCN1C(=O)C(=O)c2cccc(C)c21,-1,27*,-5,5,2,-3,49*,48*
COC(=O)C1=C(C)N(Cc2ccc(C(F)(F)F)cc2)C(=NCc2ccccc2C(F)(F)F)NC1c1ccc(C(F)(F)F)cc1 (configuration not stated),-2,.,-1,2,1,-2,.,.
COC(=O)[C@]12C[C@H](CC(=O)N3CCC(c4ccccc4)CC3)C(=O)N(Cc3ccco3)C1=C[C@H](COCc1ccccc1)O[C@@H]2C,4,.,1,1,10,7,.,.
O=C(NNC(=O)C1CC1)c1ccccc1[N+](=O)[O-],6,32*,-1,-2,-3,2,8,7
O=C1C(=Cc2ccccn2)CCc2ccccc21,2,25*,1,-6,0,1,60*,46*
COc1ccccc1NC(=O)c1ccccc1NS(C)(=O)=O,-1,-1,0,-1,8,-1,.,.
COc1ccc(C(=O)OCC(=O)N2CCN(S(=O)(=O)c3ccc(C)cc3)CC2)cc1[N+](=O)[O-],2,86*,3,-11,4,0,2,7
COc1ccc(OC(=O)N2CCOCC2)cc1,-2,1,2,-4,0,-1,.,.
CCOC(=O)C(C(=O)OCC)C(Nc1ccc(Br)cc1)c1ccccc1 (configuration not stated),0,26*,0,0,-2,1,11,52*
O=C(CCS(=O)(=O)c1ccccc1)Nc1cc(Cl)ccc1F,-4,.,3,4,1,0,.,.
COc1nc(=O)n(C2C=CC(=O)O2)cc1F (configuration not stated),2,41*,1,4,1,-2,52*,34*
